# Experimental data reported in the supplement of paper PMC8728848.
# The entries come from a sample that favours the strongest signals as a whole.
# B1: LEA (Lycopersicon esculentum) (protein)
# chain: NEVFDVPMNETIGVESINASVGGYPRCGAQGDGGNCPSGMCCSVWGWCGKTYGYCAPQNCQKQCPAPYPEGRCGWQADGKSCPNGKCCSYGGWCGTTSDYCARQNCQKQCILPSPPPPPPPPPGFPRPECGLQKNGERCTKPGECCSIWGLCGATYKYCDPQHCQKQCSAPFPPGRCGWQADGRPCPTGQCCSFSGWCGTTSAHCTYPQCVSQCNDPRFPSSLNNRIQSFML
# What was measured:
# Test in all cases: glycan array binding signal (z-score within array); higher = stronger binding
# Details in all cases: glycan notation: IUPAC condensed, linker removed
# Fuc(a1-2)Gal(b1-4)GlcNAc = biological target: Fuc(a1-2)Gal(b1-4)GlcNAc
# In short: (§1)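 Arrays were curated from the Consortium for Functional Glycomics database, 3228 in total, and kept only where the protein sequence was available. Binding is expressed as a within-array Z-score. This score was averaged across arrays of the same protein sequence at different concentrations or buffers and across linkers, and negative values can be read as non-binding.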
# [1] = biological target: Fuc(a1-2)Gal6S(b1-4)Glc6S
# In short: as §1
# [2] = biological target: Fuc(a1-2)Gal6S(b1-4)GlcNAc
# In short: as §1
# [3] = biological target: Fuc(a1-2)[Gal(a1-3)]Gal(b1-4)GlcNAc
# In short: as §1
# [4] = biological target: Fuc(a1-2)[Gal(a1-4)]Gal(b1-4)GalNAc
# In short: as §1
# [5] = biological target: Fuc(a1-2)[GalNAc(a1-3)]Gal(b1-3)GlcNAc
# In short: as §1
# [6] = biological target: Fuc(a1-2)[GalNAc(a1-3)]Gal(b1-4)GlcNAc
# In short: as §1
# [7] = biological target: Fuc(a1-2)[GalNAc(a1-4)]Gal(b1-4)GlcNAc
# In short: as §1
# [8] = biological target: Fuc(a1-3)[Gal(b1-4)]GlcNAc(b1-4)Gal(b1-4)[Fuc(a1-3)]GlcNAc(b1-4)Gal(b1-4)[Fuc(a1-3)]GlcNAc
# In short: as §1
# [9] = biological target: Fuc(a1-3)[Gal3S(b1-4)]GlcNAc6S
# In short: as §1
# Gal(a1-4)GlcNAc = biological target: Gal(a1-4)GlcNAc
# In short: as §1
# [10] = biological target: Gal(b1-3)GalNAc(b1-3)Gal(a1-4)Gal(b1-4)Glc
# In short: as §1
# [11] = biological target: Gal(b1-3)[Neu5Ac(a2-6)]GlcNAc(a1-4)Gal(b1-4)Glc
# In short: as §1
# [12] = biological target: Gal(b1-4)GalNAc(b1-3)[Fuc(a1-2)]Gal(b1-4)GlcNAc
# In short: as §1
# [13] = biological target: Gal(b1-4)GlcNAc(b1-6)GalNAc
# In short: as §1
# [14] = biological target: Gal3S(b1-3)[Fuc(a1-4)]GlcNAc
# In short: as §1
# Gal6S(b1-4)Glc = biological target: Gal6S(b1-4)Glc
# In short: as §1
# GalNAc(a1-3)GalNAc = biological target: GalNAc(a1-3)GalNAc
# In short: as §1
# [15] = biological target: GalNAc(b1-3)Gal(a1-4)Gal(b1-4)GlcNAc
# In short: as §1
# GlcNAc(b1-3)Gal = biological target: GlcNAc(b1-3)Gal
# In short: as §1
# [16] = biological target: GlcNAc(b1-3)Gal(b1-3)GalNAc
# In short: as §1
# [17] = biological target: GlcNAc(b1-4)Gal(b1-4)GlcNAc
# In short: as §1
# [18] = biological target: GlcNAc(b1-4)GlcNAc(b1-4)GlcNAc(b1-4)GlcNAc(b1-4)GlcNAc(b1-4)GlcNAc
# In short: as §1
# GlcNAc(b1-6)GalNAc = biological target: GlcNAc(b1-6)GalNAc
# In short: as §1
# Kdn(a2-3)Gal(b1-3)GlcNAc = biological target: Kdn(a2-3)Gal(b1-3)GlcNAc
# In short: as §1
# [19] = biological target: Man(a1-2)Man(a1-2)Man(a1-6)[Man(a1-3)]Man
# In short: as §1
# [20] = biological target: Neu5Ac(a2-3)Gal(b1-3)GalNAc
# In short: as §1
# [21] = biological target: Neu5Ac(a2-3)Gal(b1-3)GalNAc6S
# In short: as §1
# [22] = biological target: Neu5Ac(a2-3)Gal(b1-4)GlcNAc(b1-3)Gal(b1-3)GlcNAc
# In short: as §1
# [23] = biological target: Neu5Ac(a2-3)Gal(b1-4)GlcNAc(b1-3)Gal(b1-4)[Fuc(a1-3)]GlcNAc
# In short: as §1
# [24] = biological target: Neu5Ac(a2-3)[GalNAc(b1-4)]Gal(b1-4)Glc
# In short: as §1
# [25] = biological target: Neu5Ac(a2-6)Gal(b1-4)GlcNAc(b1-2)Man(a1-3)[Neu5Ac(a2-6)Gal(b1-4)GlcNAc(b1-2)Man(a1-6)]Man(b1-4)GlcNAc(b1-4)GlcNAc
# In short: as §1
# [26] = biological target: Neu5Gc(a2-3)Gal(b1-4)[Fuc(a1-4)]GlcNAc
# In short: as §1
binder,measurement,setting,value
B1,glycan array binding signal (z-score),Fuc(a1-2)Gal(b1-4)GlcNAc,1.11
same,glycan array binding signal (z-score),[1],-0.512
same,glycan array binding signal (z-score),[2],-0.55
same,glycan array binding signal (z-score),[3],2.51
same,glycan array binding signal (z-score),[4],2.53
same,glycan array binding signal (z-score),[5],-0.547
same,glycan array binding signal (z-score),[6],2.5
same,glycan array binding signal (z-score),[7],2.62
same,glycan array binding signal (z-score),[8],-0.541
same,glycan array binding signal (z-score),[9],0.546
same,glycan array binding signal (z-score),Gal(a1-4)GlcNAc,-0.545
same,glycan array binding signal (z-score),[10],-0.547
same,glycan array binding signal (z-score),[11],-0.546
same,glycan array binding signal (z-score),[12],2.17
same,glycan array binding signal (z-score),[13],0.621
same,glycan array binding signal (z-score),[14],-0.518
same,glycan array binding signal (z-score),Gal6S(b1-4)Glc,-0.518
same,glycan array binding signal (z-score),GalNAc(a1-3)GalNAc,-0.553
same,glycan array binding signal (z-score),[15],2.55
same,glycan array binding signal (z-score),GlcNAc(b1-3)Gal,-0.567
same,glycan array binding signal (z-score),[16],-0.526
same,glycan array binding signal (z-score),[17],1.96
same,glycan array binding signal (z-score),[18],2.26
same,glycan array binding signal (z-score),GlcNAc(b1-6)GalNAc,-0.545
same,glycan array binding signal (z-score),Kdn(a2-3)Gal(b1-3)GlcNAc,-0.443
same,glycan array binding signal (z-score),[19],-0.296
same,glycan array binding signal (z-score),[20],-0.56
same,glycan array binding signal (z-score),[21],-0.466
same,glycan array binding signal (z-score),[22],-0.129
same,glycan array binding signal (z-score),[23],-0.542
same,glycan array binding signal (z-score),[24],-0.536
same,glycan array binding signal (z-score),[25],-0.502
same,glycan array binding signal (z-score),[26],-0.041
